# Data from PMC4552634, “A New Set of Chemical Starting Points with Plasmodium falciparum Transmission-Blocking Potential for Antimalarial Drug Discovery” (PLoS ONE, 2015).
# Hit rate of the full screen: of about 13,000 compounds, about 3,200 (25%) showed an effect of 50% or more. The list shows a part of the results.
# Test system: P. falciparum stage V gametocytes
# Set-up: BacTiter-Glo ATP luminescence viability of purified stage V gametocytes in 384-well plates, per cent inhibition versus DMSO
# Conditions: 48 h, 5 µM; inhibitor
row,SMILES,% Inhibition [%]
1,CC(C)(C)c1ccc(NC(=O)c2ccc(CN3CCCN(Cc4cccc(O)c4)CC3)cc2)cc1 [TCMDC-136433],-12.56
2,CCCCNC[C@@H](O)[C@H](Cc1ccccc1)NC(=O)c1cc(NCC)cc(N2CCCCS2(=O)=O)c1 [TCMDC-135177],4.465
3,CN1CCN(CC(=O)Nc2cccc(-c3ccc(-c4nc5ccc(C(F)(F)F)cc5[nH]4)cc3)c2)CC1 [TCMDC-136984],-3.609
4,CC(C)(C)n1nnnc1C(c1cccnc1)N(Cc1ccccc1)Cc1ccc(Cl)cc1 (centres unmarked) [TCMDC-123530],11.45
5,CCc1ccc(CN2CCC(CNC(=O)c3cc(-c4cccc(F)c4)cs3)C2)cc1 (stereo not drawn) [TCMDC-134432],99.62
6,Oc1ccc(CCNc2nc(NCc3ccccc3-c3ccc(C(F)(F)F)cc3)nc(N3CCCNCC3)n2)cc1 [TCMDC-133388],24.02
7,c1cc(CNCC2CCN(CC3CCCCC3)CC2)cc(-n2ccnc2)c1 [TCMDC-141675],21.38
8,CC(C)(C)c1ccc(CN2CCC(NC(=O)c3ccc(-c4cccc(Cl)c4)s3)CC2)cc1 [TCMDC-134352],-48.88
9,CC1CN(Cc2ccc(-c3ccc(-c4nc5ccc(F)cc5[nH]4)s3)cc2)CC(C)O1 (centres unmarked) [TCMDC-133819],9.471
10,C=CCc1cc(Br)ccc1OCCCOc1c(N)nc(N)nc1N [TCMDC-131367],16.05
11,Cn1cncc1C(=O)Nc1cccc(-c2csc(-c3nc4ccccc4[nH]3)c2)c1 [TCMDC-132396],-5.264
12,CCCCCc1cc(O)c2c(c1)OC(C)(C)CC2C1=CCN(Cc2cnc3ccccc3c2)CC1 (stereo not drawn) [TCMDC-131418],-11.08
13,COc1ccc2nccc([C@@H](O)CN3CCC(NCCOc4c(C)cccc4F)CC3)c2c1 [TCMDC-140657],37.85
14,Cc1ccc2nc(C)cc(N/N=C/c3ccccc3[N+](=O)[O-])c2c1 [TCMDC-123975],-3.364
15,O=C(NC1CC1)c1ccc(Cn2c(SCc3cccc([N+](=O)[O-])c3)nc3ccccc3c2=O)cc1 [TCMDC-123577],43.52
16,CCN(CC)CCN(Cc1ccc(-c2ccc(C(F)(F)F)cc2)cc1)C(=O)Cn1c(CCc2ccc(F)cc2)nc(=O)c2sccc21 [TCMDC-140779],90.56
17,Cc1nc(C(=O)N2CCCC[C@H]2CNC(=O)c2ccc(-c3ccc(N4CCCC4=O)cc3C)cc2)c(-c2ccc(F)cc2)s1 [TCMDC-141437],4.719
18,CC1CC(C)CN(S(=O)(=O)c2cc(C(=O)Nc3cccc([N+](=O)[O-])c3)ccc2Br)C1 (centres unmarked) [TCMDC-124626],-10.68
19,CC=CC(=O)N1CCN(c2nccc(-c3ccc(C(C)(C)C)cc3)n2)CC1 [TCMDC-124777],7.647
20,COc1ccc(-c2cc(C(=O)N[C@@H](CC3CCCCC3)C(=O)NCCN3CCCC3)ccc2O)cc1 [TCMDC-140802],56.09
